Measured values: PubChem BioAssay AID1240 (Sanford-Burnham Center for Chemical Genomics, 2008)
In all, about 50,000 compounds went through this assay and about 800 (1.6%) showed an effect of 50% or more. This is one part of a sample in which strong results are shown more often than they occur.

What follows are molecules tested against Bcl-2-like protein 10 (Homo sapiens) (UniProt Q9HD36) (assay: TR3 peptide-Bcl-B binding displacers, biochemical primary FP assay, phenotype converters (AID 1240;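 further: 0% = Bcl-B with tracer peptide and DMSO and 100% = tracer peptide lacking Bcl-B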)). Details: GST-Bcl-B / FITC-TR3 peptide fluorescence polarization; stronger effect = higher value; compound at 3.75 mg/L.
Sequence of Bcl-2-like protein 10 (Homo sapiens) (Q9HD36 whole entry, looked up): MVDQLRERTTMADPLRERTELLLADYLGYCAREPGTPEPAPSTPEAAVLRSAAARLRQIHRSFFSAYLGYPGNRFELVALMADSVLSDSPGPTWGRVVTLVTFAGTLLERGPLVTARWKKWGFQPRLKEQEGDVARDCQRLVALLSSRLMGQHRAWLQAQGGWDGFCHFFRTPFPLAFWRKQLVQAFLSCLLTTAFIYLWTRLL

| SMILES | displacement [%] |
| --- | --- |
| O=C1NC(=O)N(c2ccc(Br)cc2)C(=O)/C1=C/c1ccc(-c2cccc([N+](=O)[O-])c2)o1 | 138 |
| O=C(c1cccc(F)c1)N1CCN(c2ccc([N+](=O)[O-])cc2)CC1 | 118 |
| O=C(Nc1nc(-c2ccc(Cl)cc2)cs1)c1ccc(S(=O)(=O)N2CCCCC2)cc1 | -9.5 |
| Cc1[nH]c2ccc(Br)cc2c1CC(=O)N/N=C/c1ccc(Cl)c(Cl)c1 | 5.1 |
| CCN(CC)c1ccc(/C=C2\C(=O)NC(=O)N(c3ccc(Br)c(C)c3)C2=O)o1 | 42.6 |
| COC(=O)Cn1cc(/C=C2\C(=O)NC(=O)N(c3cc(C)cc(C)c3)C2=O)c2ccccc21 | -4.6 |
| O=C1NC(=O)N(c2ccccc2)C(=O)/C1=C\c1ccc(-c2ccc([N+](=O)[O-])cc2)o1 | 130 |
| COC(=O)CCN1C(=O)/C(=C/c2ccc(OCc3ccc(Cl)cc3)c(OC)c2)SC1=S | 24.7 |
| CSc1ccc(/C=N\NC(=O)c2cnccn2)cc1 | 109 |
| Cc1cccc(OCC(=O)Nc2ccccc2Cl)c1C | -1.5 |
| O=C(c1cccc([N+](=O)[O-])c1)c1ccc2c(c1)C(=O)N(c1ccccc1C(=O)O)C2=O | -2.7 |
| COC(=O)C1=C(C)N(c2ccc(C)c(C)c2)/C(=C/c2ccc(OC)cc2)C1=O | 14.1 |
| COc1ccc(-c2cc(C(F)(F)F)n3nc(C(=O)NCc4ccco4)c(Cl)c3n2)cc1OC | -5.3 |
| COc1cc(/C=C2/SC(=S)N(c3ccccc3)C2=O)ccc1OC(=O)c1ccc(F)cc1 | 4.7 |
| C=CCC(C)(CC=C)NC(=O)c1ccccc1[N+](=O)[O-] | -6.9 |
| COc1ccc(/C=C/C(=O)NCc2ccc(C)cc2)cc1OC | 9.4 |
| Cc1ccc(-c2csc(NC(=O)c3sc4ccccc4c3Cl)n2)c(C)c1 | 2.6 |
| N=C1S/C(=C\c2ccc3c(c2)OCO3)C(=O)N1c1ccc(F)cc1 | 2.6 |
| Clc1ccc2nc(N/N=C/c3ccc4c(c3)OCO4)nc(-c3ccccc3)c2c1 | 83.7 |
| COc1ccc(C2CC(=O)C3=C(C2)Nc2ccccc2NC3c2cccs2)cc1OC (stereo not drawn) | -4.5 |
| CCOc1cc(/C=C2\SC(=S)N(CC(=O)OC)C2=O)ccc1O | 122 |
| O=C1NC(=S)N/C1=C\c1ccccc1 | 0.7 |
| O=C(Nc1cccc2nsnc12)c1ccco1 | 4 |
| Cc1ccccc1OCC(=O)N1N=C(c2ccc(F)cc2)CC1(O)C(F)(F)F (stereo not drawn) | -4.5 |
| Cc1ccc(C=C2C(=O)c3ccccc3C2=O)o1 | 10.9 |

| SMILES | displacement [%] |
| --- | --- |
| CN(C)/C=C1/C=C(c2ccccc2)OC1=O | -11.5 |
| Cc1cc(C)c(S(=O)(=O)NCC2CCCO2)c(C)c1 (stereo not drawn) | -8 |
| O=C1NC(=O)/C(=C/c2cccnc2)S1 | 12 |
| CC1=NN(c2ccccc2)C(=O)C1C(C)C[N+](=O)[O-] (stereo not drawn) | -9.8 |
| O=C1c2cccc3cccc(c23)C(=O)N1/N=C/c1ccco1 | 25.1 |
| O=C(COc1ccccc1)Nc1ccc2nn(-c3ccc(Cl)cc3)nc2c1 | 6.3 |
| CCOc1ccc(C(=O)Nc2cccc(C(F)(F)F)c2)cc1Cl | -12 |
| O=C(CCCN1C(=O)/C(=C\c2cccs2)SC1=S)Nc1ccc(F)c(Cl)c1 | 3.9 |
| Cc1cc(C=C2C(=O)NC(=O)NC2=O)c(-c2ccccc2)n1-c1ccccc1 | 150 |
| Cc1ccccc1NC(=O)CCCN1C(=O)/C(=C/c2cccc3c2OCO3)SC1=S | 94.9 |
| CCOc1cc(/C=C2/SC(=S)N(C)C2=O)ccc1OS(=O)(=O)c1ccc(C)cc1 | -1.9 |
| COc1ccc(N2C(=O)NC(=O)/C(=C/c3ccc(-c4cccc([N+](=O)[O-])c4)o3)C2=O)cc1 | -12.5 |
| Cc1ccc(OCCNc2cc(Cl)ccc2[N+](=O)[O-])cc1C | 0.6 |
| Cc1ccc(Cl)cc1NC(=O)C(=O)NCc1ccco1 | -13.4 |
| COC(=O)CN1C(=O)/C(=C/c2ccc(OCc3ccc(Cl)cc3)c(OC)c2)SC1=S | 87.2 |
| CCOc1ccc(/C=C2\SC(=S)N(c3ccc(OC)cc3)C2=O)cc1OC | 114 |
| Cc1ccc([N+](=O)[O-])cc1-c1ccc(/C=C2/C(=O)NC(=O)N(c3ccccc3)C2=O)o1 | 82.8 |
| COc1ccc(/C=C/C(=O)NCCc2c[nH]c3ccccc23)cc1OC | -5 |
| CCOc1ccc(-c2nc(Cc3ccccc3OC)no2)cc1 | -6.4 |
| O=C(CN1C(=O)/C(=C/c2cccc(Br)c2)SC1=S)Nc1cccnc1 | 9.6 |
| C=CCN1C(=O)/C(=C\c2cn(C)c3ccccc23)C(=O)NC1=S | -18.2 |
| COc1ccc(N2C(=O)/C(=C\c3ccc(OC)cc3OC)N=C2c2ccccc2)cc1 | 192 |
| Cc1ccc(C(=O)Nc2ccc(NC(=O)c3ccco3)cc2)cc1C | -0.4 |
| Cc1ccccc1/C=C1/SC(=Nc2ccc(F)cc2)NC1=O | 7.8 |
| COc1ccc(N/C(C)=C/C(=O)c2ccc(Cl)cc2)c(OC)c1 | 0.8 |

| SMILES | displacement [%] |
| --- | --- |
| CN1C(=O)NC(=O)/C(=C/c2ccc(-c3ccc(Cl)cc3)o2)C1=O | 37 |
| COC(=O)c1ccc(C(=O)OC)c(NC(=O)CC(c2ccccc2)c2ccccc2)c1 | 63.5 |
| O=C(Nc1nc(-c2ccc([N+](=O)[O-])cc2)cs1)c1ccc(Cl)cc1 | 8.7 |
| CCOP(=O)(OCC)/C(=C(\NC(=O)c1ccccc1)C(=O)Nc1ccccc1C(F)(F)F)c1ccccc1 | 12.2 |
| COCCCNC(=O)/C(=C/c1ccc(-c2ccc(Br)cc2)o1)NC(=O)c1ccccc1 | -6.6 |
| O=C(CC1Nc2ccccc2NC1=O)Nc1ccc(Br)cc1 (stereo not drawn) | -5.1 |
| COc1ccc(NC(=O)CSCCc2ccccn2)c([N+](=O)[O-])c1 | 10.5 |
| CCC1=NN2C(=N)/C(=C/c3ccc(-c4ccc([N+](=O)[O-])cc4OC)o3)C(=O)N=C2S1 | 4.4 |
| COC(=O)C1=C(C)N(C)C(=O)/C1=C\c1ccc(C(=O)OC)cc1 | 16.4 |
| COC(=O)c1c(NC(=O)c2ccco2)sc2c1CCC2 | 91.1 |
| COc1ccccc1CC1S/C(=N\N=C\c2cccc([N+](=O)[O-])c2)NC1=O (stereo not drawn) | 12.9 |
| O=c1[nH]c(=O)n(-c2cccc(Cl)c2)c(O)c1C=NCCCn1ccnc1 | 142 |
| COc1ccc(N2C(=O)c3ccccc3NC2c2ccc(OC)c(CN3C(=O)c4ccccc4C3=O)c2)cc1 (stereo not drawn) | -4.2 |
| CCOc1ccc(N(CC(=O)Nc2ccccc2OCC)S(=O)(=O)c2ccc(SC)cc2)cc1 | 15.2 |
| COc1cc(/C=N/N2C(=O)C3C4C=CC(CC4)C3C2=O)cc(I)c1O (stereo not drawn) | 3.3 |
| COc1ccccc1N1C(=O)c2ccc3c4c(ccc(c24)C1=O)CC3 | 13.4 |
| O=C(Nc1cc([N+](=O)[O-])ccc1Cl)c1cc(-c2ccc(Cl)cc2)nc2ccccc12 | 13.6 |
| CCOC(=O)C1=C(C)N=C2SCCN2C1c1ccccc1 (stereo not drawn) | -10.4 |
| CCC(=O)Nc1ccc2oc(-c3ccccc3Br)nc2c1 | 8.7 |
| Fc1ccc(-c2ccc(/C=N/n3cnnc3)o2)cc1 | 7.8 |
| COc1cc(/C=C2\N=C(c3ccccc3)OC2=O)cc(Br)c1OCc1c(C)no[n+]1[O-] | -1.1 |
| COc1cc(/C=C2\N=C(c3cccc(Br)c3)OC2=O)cc(OC)c1OC | 72.6 |
| COc1ccccc1CNC(=O)C/C(C)=N/NC(=O)C(=O)NC(C)C | -14.6 |
